Source: PubChem BioAssay (National Center for Advancing Translational Sciences (NCATS))
Most compounds without a hit are left out; they make up all but 6.7% or so of the library.
KB-3-1 tox = KB-3-1 parental cell cytotoxicity. KB-3-1 viability, CellTiter-Glo ATP luminescence, 72 h. hit rate 1.4% among 400,000. AID 1347075. Potency, µM (doses to about 46.1 µM), actives largely listed as cytotoxic; further: nearly all actives have a fitted effect of over 60% in size
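Screening of KB-3-1 cells (DMEM, 10% FBS, phenol-red free) ran from lowest to highest compound concentration; after 72 h at 37 °C viability was read luminescently and curves fitted.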
SW480 rerep = inducers of DNA re-replication in SW480 colon cancer cells; SW480 DNA re-replication, Hoechst DNA content imaging, 48 h; Potency, µM (series often up to 46.1 µM), hits mostly activators; hit rate 1.8% among 340,000; AID 624297; further: nearly all actives have a fitted effect of over 55% in size
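Image-based read-out: total Hoechst fluorescence of nuclei (405 nm excitation, 500-530 nm emission), with hits raising the fraction of high-intensity nuclei. SW480 colon cells incubated 48 hr with compounds at 37 C.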
MCF10A rereplic = induces DNA re-replication in MCF 10a normal breast cells; MCF 10A DNA re-replication, Hoechst nuclear intensity, 48 h; Potency, µM (doses to about 46.1 µM), most hits filed as activators; hit rate 2.9% among 350,000; further: nearly all actives have a fitted effect of over 50% in size
PINK1 expr mod = modulators of PINK1 expression; hit rate 0.2% among 410,000; PINK1 immunofluorescence, high-content cytometry, 24 h; Potency, µM (titrated, usually from 76.6 µM), actives largely listed as activators; AID 624263; active means well fitted activation curve with a large enough effect; inconclusive means small, poorly fitted or top-dose-only effect; cell line not stated here; further: nearly all actives have a fitted effect of over 65% in size
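Cells are seeded, rested 12 hours, then given compound at five concentrations or DMSO for 24 hours. After fixation, blocking and antibody staining, PINK1 amount and mitochondrial localization are scored; CCCP serves as control.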
KB-V1 MDR tox = KB-V1 MDR subline cytotoxicity; Potency, µM (top dose mostly 46.1 µM), actives largely listed as cytotoxic; hit rate 3.4% among 400,000; AID 1347076; KB-V1 MDR cells viability, CellTiter-Glo, 72 h; further: nearly all actives have a fitted effect of over 60% in size
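Potencies derive from concentration-effect curves fitted to normalized luminescence (CellTiter-Glo) of KB-V1 cells treated for 72 h at 37 degrees C in phenol-red-free DMEM containing 10% FBS.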
Of the large screens only hits and unclear results are named; the others gave an inactive call; ! = not active in a repeat. Unless noted, the call rests on the fitted dose curve; in most records, active means well fitted curve in the direction sought with a large enough effect; inconclusive means small, poorly fitted or top-dose-only effect, or another doubt; inactive means no such curve, though single readings can be large; an effect the other way counts as inactive or inconclusive.

CC(C)C(=O)Nc1ccc2nn(-c3ccc(F)cc3)nc2c1	MCF10A rereplic inconclusive
O=C(CSCc1ccc(Br)cc1)Nc1ccc(S(=O)(=O)N2CCOCC2)cc1	KB-V1 MDR tox 20.6µM
Cc1ccc(C(=O)Nc2ccc(Cc3ccncc3)cc2)cc1[N+](=O)[O-]	KB-3-1 tox inconclusive, KB-V1 MDR tox 5.8µM
Cc1ccc(NC(=O)Cc2ccccc2)cc1S(=O)(=O)N1CCOCC1	KB-V1 MDR tox 23.1µM
Cc1ccc(C(O)(C(=O)NNS(=O)(=O)c2ccc(C)cc2)c2ccc(C)cc2)cc1	KB-V1 MDR tox inconclusive
CC(C)(C)NC(=O)COC(=O)CNC(=O)C1CCCCC1	KB-3-1 tox inconclusive (no result: SW480 rerep, MCF10A rereplic)
O=C(C[C@@H]1C/C=C\C[C@H](Cc2ccc(F)cc2)C(=O)OC[C@@H](c2ccccc2)NC1=O)NCCO	none
CCOc1cc(/C=C2/C(=N)N3C=CSC3=NC2=O)ccc1OCCCOc1ccccc1C	SW480 rerep inconclusive, MCF10A rereplic 3.3µM
O=C(CCN1CCOCC1)c1ccc(Cl)cc1	MCF10A rereplic 7.31µM
O=c1cc[nH]c(=S)[nH]1	none (no result: KB-3-1 tox, PINK1 expr mod, KB-V1 MDR tox)
O=C(O)c1ccc(-c2ccc(/C=N/Nc3ccc([N+](=O)[O-])cc3)o2)cc1	SW480 rerep 18.4µM, MCF10A rereplic 18.4µM
CN(C)c1nc(OCCOC(=O)Nc2ccc(Cl)cc2Cl)nc(N(C)C)n1	none
C=C1CC[C@@H]2[C@](C)(CO)[C@H](O)CC[C@@]2(C)[C@@H]1C/C=C1/C(=O)OCC1O (some centres not stated)	SW480 rerep inconclusive, MCF10A rereplic inconclusive
COc1cccc(Cn2nc3c4cc(F)ccc4n(Cc4ccc(F)cc4)cc-3c2=O)c1	MCF10A rereplic inconclusive
O=C(NC1CCCCC1)c1ccc(-c2cn[nH]c2)c2ccoc12	none (no result: SW480 rerep, MCF10A rereplic)
Cc1cc(C)nc(SCC(=O)c2ccc3c(c2)OCCO3)n1	MCF10A rereplic 14.6µM, KB-V1 MDR tox inconclusive (no result: PINK1 expr mod)
Cc1cc(C(C)(C)C)cc(C)c1S(=O)(=O)N1CC(=O)Nc2ccccc21	SW480 rerep inconclusive, MCF10A rereplic 18.4µM
CC(=O)Nc1ccc(CN(C)c2c(C)nc3ccc(C(=O)Nc4ccc(Cl)c(Cl)c4)cn23)cc1	KB-3-1 tox inconclusive (no result: SW480 rerep, MCF10A rereplic)
Cc1ccc(-c2nn(-c3ccccc3)cc2/C=C(\C#N)c2cccc(C#N)c2)o1	SW480 rerep inconclusive, MCF10A rereplic inconclusive, PINK1 expr mod inconclusive
Clc1ccc(-c2c[n+]3c(n2-c2ccccc2)SCC3)cc1	KB-3-1 tox 15µM
COc1ccccc1C1CN=NC12CCCc1ccccc1C2=O (configuration not stated)	KB-V1 MDR tox inconclusive
COCCN1C(=O)/C(=C/c2ccc(N3CCCC3)cc2C)SC1=S	PINK1 expr mod 22.4µM
COc1ccccc1-c1cnc(C(O)c2cc(C)ccc2C)[nH]1 (configuration not stated)	none (no result: SW480 rerep, MCF10A rereplic)
Cc1ccc(/C=C2/Sc3ccc(C(=O)N4CCN(c5ccccn5)CC4)cc3NC2=O)cc1	MCF10A rereplic 8.2µM
CCOc1ccc(-c2nonc2NC(=O)COc2ccccc2)cc1	none (no result: SW480 rerep, MCF10A rereplic)
COc1cc(NC(=O)Nc2ccc3c(c2)OCO3)cc(OC)c1OC	SW480 rerep inconclusive
COc1ccc2[nH]c3c(N4CCC(O)(c5cccc(C(F)(F)F)c5)CC4)ncnc3c2c1	KB-3-1 tox 13µM, SW480 rerep inconclusive, MCF10A rereplic inconclusive, KB-V1 MDR tox 18µM
C=CCNC(=O)/C(C#N)=C\c1cc(Cl)c(O)c(OCC)c1	SW480 rerep inconclusive
OC(c1ccccc1)(c1nc(-c2cc3ccccc3o2)cs1)C(F)(F)F (configuration not stated)	KB-3-1 tox 23µM, KB-V1 MDR tox inconclusive (no result: SW480 rerep, MCF10A rereplic)
OC[C@H]1O[C@@H](n2cnc3c(NCc4ccco4)ncnc32)[C@H](O)[C@@H]1O	KB-3-1 tox 16.4µM, SW480 rerep inconclusive, MCF10A rereplic inconclusive
CN1CCN(CC(O)COC(c2ccc(Cl)cc2)c2ccc(Cl)cc2)CC1 (configuration not stated)	MCF10A rereplic 20.6µM
CCCCOCCCNC(=O)C[C@@H]1C[C@@]2(C(=O)OC)CCCCC=C2N(CCc2ccc(OC)c(OC)c2)C1=O	KB-V1 MDR tox inconclusive (no result: SW480 rerep, MCF10A rereplic, PINK1 expr mod)
CCCSc1ccc(-c2nn(-c3ccccc3)cc2/C=C(/C#N)C(=O)NCCCOC)cc1	SW480 rerep 4.1µM, PINK1 expr mod inconclusive, KB-V1 MDR tox inconclusive
COc1ccc(-c2nnn(CC#N)n2)cc1OC	none
Cc1nn2c(N3CCCC3)c3c(nc2c1-c1ccccc1)CCC3	SW480 rerep 18.4µM, KB-V1 MDR tox inconclusive
O=C(CSCc1ccccc1)Nc1ccc(S(=O)(=O)N2CCOCC2)cc1	none
S=c1[nH]nc(Cn2nnc3ccccc32)n1-c1ccccc1	none
O=C(CSc1ccc(Br)cc1)NCC(c1cccs1)N1CCOCC1 (configuration not stated)	KB-3-1 tox 16.4µM, KB-V1 MDR tox inconclusive
CC(=O)Nc1ccc2cc3ccc(NC(C)=O)cc3nc2c1	KB-3-1 tox 23µM
Cc1cccc(C)c1Cn1c(C)c(C(=O)NCc2ccc([N+](=O)[O-])cc2)sc1=O	KB-3-1 tox inconclusive, KB-V1 MDR tox 2.59µM (no result: SW480 rerep, MCF10A rereplic)
CCOC(=O)c1cc(-c2ccccc2)sc1NC(=O)C(C)OC(=O)c1cccc(S(=O)(=O)N(C)C)c1 (configuration not stated)	MCF10A rereplic inconclusive
CCCCN1C(=O)C(CC(=O)NCCCN(C)C)CC(C(=O)N2CCCCCC2)=C1C (configuration not stated)	none (no result: SW480 rerep, MCF10A rereplic)
CCN1CCN(S(=O)(=O)c2ccc(S(=O)(=O)N(CC)Cc3ccccc3)cc2)CC1	SW480 rerep 11.6µM, MCF10A rereplic 1.84µM, KB-V1 MDR tox inconclusive
Cc1cc(C)nc(SCNC(=O)c2ccccc2)n1	SW480 rerep 5.8µM, MCF10A rereplic inconclusive
CN=C1S/C(=C\c2ccc(N3CCOCC3)cc2C)C(=O)N1C	none
CN(C(=O)c1cccc(NC(=O)Cc2cccc(NC(=O)C3CCN(C(=O)C4CCC4)CC3)c2)c1)C1CCC1	SW480 rerep inconclusive
CN(C)S(=O)(=O)c1ccc(C(=O)NCCSc2c(-c3ccc(Cl)cc3)[nH]c3ccccc23)cc1	none (no result: SW480 rerep, MCF10A rereplic)
CCOC(=O)c1cc(-c2ccccc2)sc1NC(=O)C(C)Sc1nnc(N)s1 (configuration not stated)	KB-3-1 tox inconclusive, SW480 rerep inconclusive, MCF10A rereplic inconclusive, KB-V1 MDR tox 2.06µM
CCOc1ccc2ncc(S(=O)(=O)c3ccc(C)cc3)c(N3CCC4(CC3)OCCO4)c2c1	KB-3-1 tox inconclusive, SW480 rerep inconclusive, MCF10A rereplic inconclusive, KB-V1 MDR tox 4.1µM
